Most compounds without a hit are left out; they make up all but 17% or so of the library.
ClpP mod = qHTS Assay for Activators of ClpP; purified B. subtilis ClpP, FRET peptide cleavage, 20 min; hit rate 1.9% among 340,000; Potency, µM (top dose mostly 57.5 µM), for inactives: top-dose activity change, negative = active; AID 651965, 2013; ATP-dependent Clp protease proteolytic subunit (Bacillus subtilis (strain 168)), P80244; active = well fitted falling curve with a large enough effect; inconclusive = small, poorly fitted or top-dose-only effect; inactive = no such curve, though single readings can be large or run the other way; also: the source files actives as falling curves though it sought activators and does not explain the sign; nearly all actives have a fitted effect of over 65% in size
Target sequence (P80244 whole entry, looked up): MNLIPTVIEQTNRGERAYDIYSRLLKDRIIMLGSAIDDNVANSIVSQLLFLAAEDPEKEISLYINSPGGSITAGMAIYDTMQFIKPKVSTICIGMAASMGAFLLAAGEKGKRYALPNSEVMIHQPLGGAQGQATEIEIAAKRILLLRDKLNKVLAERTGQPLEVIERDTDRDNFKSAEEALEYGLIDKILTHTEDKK
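FRET quenching reversal measured ClpP activation: 10 microg/mL B. subtilis ClpP at pH 8 with the FRET-FV decapeptide, read at 430 nm after 320 nm excitation. The 20-min minus 0-min signal was scaled between DMSO/no-enzyme wells and ADEP (5.8 microM final).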
TDP1 block = blocks human tyrosyl-DNA phosphodiesterase 1 | hit rate 0.28% among 350,000 | Q9NUW8 | Potency, µM (top dose mostly 130 µM), without a hit: at the highest dose activity change, negative = inhibition, most hits filed as inhibitors | recombinant TDP1, AlphaScreen DNA substrate cleavage | AID 485290; also: % is scaled to controls: 0 for no effect and ±100 for the full control effect; nearly all actives have a fitted effect of over 40% in size
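Enzyme-compound mixtures sat 15 min at room temperature, followed by a 5 min reaction with 15 nM final substrate and 10 min with AlphaScreen beads. Recombinant human Tdp1 was used at 1 nM final.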
TDP1 cell noCPT = qHTS for Inhibitors of human tyrosyl-DNA phosphodiesterase 1 (TDP1): qHTS in cells in absence of CPT; DT40 Tdp1-/- hTDP1 cells, no CPT, ATP luminescence, 48 h; Potency, µM (titrated, usually from 46.2 µM), for inactives: top-dose activity change, negative = growth inhibition, most hits filed as inhibitors; hit rate 15% among 420,000; AID 686978, 2013; also: % is scaled to controls: 0 for no effect and ±100 for the full control effect; nearly all actives have a fitted effect of over 55% in size
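Camptothecin absent (DMSO only). Human TDP1-complemented DT40 knockout cells, 400 cells/well, 37 °C for minimum 48 hr; ATP measured via CellTiter-Glo, 30 min dark incubation, luminescence.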
TDP1 cell CPT = DT40-hTDP1 cell growth loss with CPT; chicken DT40 Tdp1-/-;hTDP1 cells + 20 nM CPT, ATP luminescence, 48 h; Potency, µM (top dose mostly 46.2 µM), for inactives: at the top dose activity change, negative = growth inhibition, hits mostly inhibitors; hit rate 12% among 420,000; AID 686979; also: % is scaled to controls: 0 for no effect and ±100 for the full control effect; nearly all actives have a fitted effect of over 55% in size
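Cell growth measured by CellTiter-Glo luminescence after a minimum 48 h, 37 C compound exposure with 20 nM CPT in Tdp1-knockout DT40 cells stably expressing hTDP1, seeded 400/well; qHTS titration format.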
* hit, by the source's call; ? = inconclusive; . = not tested or not shown; [ ] = another dose, or the depositor's remark. Unless noted, calls follow the shape of the dose curve; as a rule, active = well fitted curve in the direction sought with a large enough effect; inconclusive = small, poorly fitted or top-dose-only effect, or another doubt; inactive = no such curve, though single readings can be large; an effect the other way counts as inactive or inconclusive. Potency is read from the fitted curve at half-maximal effect.

SMILES	ClpP mod	TDP1 block	TDP1 cell noCPT	TDP1 cell CPT
O=S(=O)(NCc1ccc(F)cc1)c1ccc(-n2cnnn2)cc1	-1.8%	-1.8%	?	?
CCCCNC(=O)Nc1ncn[nH]1	1.4%	-4.1%	-17.0%	-0.8%
COC(=O)CN1C(=S)N(c2ccc(F)cc2)C(=O)C1CC(=O)Nc1ccccc1 (stereo not drawn)	-1.0%	2.4%	-2.6%	3.9%
Cc1ccc2nc(SCC(=O)OCc3ccccc3)nc(=O)n2c1	28.2µM*	13.2%	5.0%	1.1%
Cc1ccc(NC(=O)Cn2nnc(C(=O)NCc3cccs3)c2N)c(C)c1	0.1%	-10.7%	17.1%	-7.9%
O=C(O)Cn1nnc(-c2ccc(OCc3cccc(C(F)(F)F)c3)cc2)n1	0.2%	7.0%	-2.3%	-2.8%
Cc1nc2cc(C(F)(F)F)ccc2n1CCNc1nc(-c2ccc([N+](=O)[O-])c(Cl)c2)cs1	0.1%	.	20.6µM*	?
Cc1ccccc1NC(=O)N1CCCC(c2nc(-c3ccc(F)cc3)no2)C1 (stereo not drawn)	-0.4%	-1.0%	-20.2%	?
COc1ccc(CN2C[C@@H](CO)O[C@@H](n3cnc4c(N5CCOCC5)ncnc43)C2)cc1	0.2%	.	10.3%	-28.2%
c1ccc(CCNc2nc(-c3ccncc3)cs2)cc1	-2.5%	1.3%	?	?
CCOC(=O)N1CCN(S(=O)(=O)c2ccc(OC)c(Cl)c2Cl)CC1	-1.0%	5.5%	13µM*	?
COc1cccc(N2CC(NC(=O)c3cccc(OC)c3OC)CC2=O)c1 (stereo not drawn)	-14.0%	-7.8%	-4.1%	2.1%
CCCCOc1ccc(C(=O)NN2C(=O)NC3(CCCCC3)C2=O)cc1OC	0.4%	2.9%	-21.1%	-15.4%
O=CNc1cc(-c2ccc(C(=O)NC3CC3)cc2)cn2c(-c3ccccc3)cnc12	?	.	7.31µM*	10.3µM*
NS(=O)(=O)c1ccc(NC(=O)COC(=O)CCc2ccc(S(=O)(=O)N3CCOCC3)cc2)cc1	3.4%	5.7%	-1.4%	-4.3%
COc1ccc(-c2cc3c(=O)n(CC(=O)N4CCCCC4)ncn3n2)cc1	?	-14.8%	4.9%	-18.7%
O=C(Nc1cccc(Cl)c1)N1CCN2C(=O)c3ccccc3C12c1ccccc1 (stereo not drawn)	15.8µM*	6.0%	18.4µM*	?
CCOC(=O)C1(C)CCN1C(=O)/C=C/c1ccccc1 (stereo not drawn)	0.1%	.	-20.6%	-24.2%
Nc1c(C(=O)O)sc2nc(-c3ccccc3)c3c(c12)CCCC3	2.5%	1.4%	?	-7.7%
O=c1[nH]c(-c2ccccn2)nc2ccccc12	-18.6%	5.9%	16.4µM*	29.1µM*
CC(=O)Nc1c(I)cc(I)c(C(=O)O)c1I	.	11.9%[56.1 µM]	-10.7%	-15.5%
O=S(=O)(c1ccc2nc(Nc3cccc(F)c3)ccc2c1)N1CCCC1	4.6%	5.3%	?	23.1µM*
CCOc1ccc(CCNC(=O)c2cccc(S(=O)(=O)N3CC(C)OC(C)C3)c2)cc1OCC (stereo not drawn)	-1.3%	1.8%	9.2µM*	?
O=S(=O)(NCCCCCCc1ccccc1)c1cccc2c(Cl)cccc12	.	.	?	21.1µM*
OCCN1CCN(Cc2cc(Cl)c3cccnc3c2O)CC1	-2.2%	12.1%	?	?
SMILES	ClpP mod	TDP1 block	TDP1 cell noCPT	TDP1 cell CPT
CC(C)Oc1ccc(C(=O)Nc2ccc3c(c2)n(C)c(=O)n3C)cc1	0.9%	.	-21.5%	-3.0%
CCOC1=CC2=C(C(=O)C(Cl)=CC2=O)[C@@H]2CN(S(=O)(=O)c3ccc(C)cc3)[C@@H](c3ccccc3)[C@H]12	-2.5%	.	1.84µM*	1.16µM*
CN(C)c1ccc(C=c2c3ccccc3n3c2c2ccccc2[n+]3C)cc1	-12.4%	.	1.46µM*	1.16µM*
CN(C)c1ccc(N=Cc2cccc3ccccc23)cc1	-5.6%	.	3.98µM*	4.47µM*
COc1cc(C)c(C2NC(=O)c3ccccc3N2)cc1C (stereo not drawn)	?	.	2.06µM*	2.59µM*
COc1cc(/C=N/NC(=O)c2cccc([N+](=O)[O-])c2)ccc1OCc1ccc(C)cc1	0.4%	4.0%	-12.6%	-3.0%
CCCOP(=O)(c1ccc(N(C)C)cc1)C(O)c1ccc(Br)cc1 (stereo not drawn)	1.2%	.	?	-11.3%
CCc1ccccc1N1CC(c2nc3ccccc3n2CCC2CCCCC2)CC1=O (stereo not drawn)	-2.7%	2.5%	5.17µM*	5.8µM*
O=C(NCCCN1CCOCC1)c1cc(-c2ccc(Cl)c(Cl)c2)on1	.	-12.9%	16.4µM*	?
CCNS(=O)(=O)c1cccc(C(=O)c2c(C)cc3ccccn23)c1	2.9%	5.6%	14.6µM*	?
Cc1ccc(-n2c(-c3ccccc3)c[n+]3c2CCC3)cc1	-2.4%	2.4%	0.651µM*	1.03µM*
Cc1ccc(S(=O)(=O)OC[C@@H]2CN3[C@H](c4ccc(Br)cc4)[C@H](C)CC[C@H]3C(=O)O2)cc1	.	5.8%[21 µM]	.	.
CCc1nc2ccc(C(=O)NCCc3ccccn3)cn2c1N(C)CCC(C)C	-14.0%	.	25.9µM*	?
COc1ccc(N2CCN(C(=O)C(=O)c3cc(OC)c4ccccc4c3)CC2)cc1	-2.9%	.	20.6µM*	23.1µM*
COc1ccccc1NC(=O)c1ccc(N2CC3CC(C2)c2cccc(=O)n2C3)c(NC(=O)c2ccncc2)c1 (stereo not drawn)	-2.2%	0.2%	-26.3%	6.4%
COC(=O)C1=CN(C(C)C)C=C(C(=O)OC)C1c1cccc(OC)c1	30.8%	0.5%	-1.0%	2.0%
Cc1oc(-c2cccc(Cl)c2)nc1CN1CCC(C(=O)NCCCN2CCCC2=O)CC1	-1.1%	2.6%	-5.3%	2.0%
Cc1nc([N+](=O)[O-])c(Br)n1CC(=O)c1ccc(Cl)cc1	-7.7%	6.0%	7.31µM*	8.2µM*
COc1ccccc1N(CC(=O)NCCSc1ccccc1)S(=O)(=O)c1ccc(C)cc1	-3.7%	.	16.4µM*	?
CCn1c(CCNC(=O)c2ccc(C)cc2)nnc1SCc1ccc(Cl)c(Cl)c1	1.1%	3.4%	23.1µM*	20.6µM*
COc1ccc(-c2nc3cc(C)ccn3c2NCc2ccc3c(c2)OCO3)cc1	28.2µM*	-3.7%	?	?
CCCCCCNC(=O)Cc1c(O)c2ccccc2[nH]c1=O	28.2µM*	6.9%	-4.8%	-6.2%
